Most compounds without a hit are left out; they make up all but 12% or so of the library.
G9a block = qHTS Assay for Inhibitors of Histone Lysine Methyltransferase G9a; Histone-lysine N-methyltransferase EHMT2 (Homo sapiens), Q96KQ7; G9a H3K9 monomethylation, AlphaScreen, 2 h; Potency, µM (highest dose often 102 µM), inactives show top-dose activity, negative = inhibition, hits mostly inhibitors; 350,000 tested, 8.8% active; further: on the % scale 0 is the no-effect control and ±100 the full control effect; nearly all actives have a fitted effect of over 75% in size
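Compounds were preincubated with 20 nM G9a for 15 min, after which biotinylated H3K9 peptide (500 nM) and SAM (20 uM) started a 2 h room-temperature reaction. Monomethylated product was quantified by antibody-based AlphaScreen chemiluminescence.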
Sfp PPTase inh = qHTS Assay for Inhibitors of Bacillus subtilis Sfp phosphopantetheinyl transferase (PPTase); 4'-phosphopantetheinyl transferase ffp (Bacillus subtilis), Q9F4F7; Biochemical Sfp PPTase activity, qHTS; Potency, µM, for inactives: largest response in the series, negative = inhibition, actives largely listed as inhibitors; 310,000 tested, 3.5% active; AID 1490, 2009;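 further: the enzyme is Sfp with the accession as filed and its product quenches rhodamine fluorescence; 0% = enzyme reaction without inhibitor and -100% = no enzyme wells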
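Sfp 15 nM + cpd, 15 min RT; start w/ rhodamine-CoA 5 uM, BHQ-2-YbbR 12.5 uM (final); 50 mM Hepes pH 7.6, 10 mM MgCl2, 0.01% NP-40, 0.01% BSA; read 525/598 nm at 0 and 30 min.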
BAZ2B inh = qHTS Assay for Inhibitors of BAZ2B. Bromodomain adjacent to zinc finger domain protein 2B (Homo sapiens), Q9UIF8. 360,000 tested, 4.4% active. AlphaScreen BAZ2B-H3K14Ac peptide displacement. Potency, µM (highest dose often 114 µM), for the others: top-dose activity change, negative = inhibition, most hits filed as inhibitors; further: on the % scale 0 is the no-effect control and ±100 the full control effect; nearly all actives have a fitted effect of over 60% in size
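In this displacement format the biotinylated H3(5-23) peptide acetylated at Lys14 serves as ligand at 50 nM, with BAZ2B at 50 nM in PBS pH 7.4 containing 0.01% Tween-20. Donor and acceptor beads are 10 ug/mL final.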
JMJD2A Tudor inh = qHTS Assay for Inhibitors of JMJD2A-Tudor Domain | Lysine-specific demethylase 4A (Homo sapiens), O75164 | AlphaScreen JMJD2A-Tudor / H3K4me3 peptide binding | 390,000 tested, 4.4% active | AID 504339, 2011 | Potency, µM (top dose mostly 114 µM), without a hit: at the highest dose activity change, negative = inhibition, hits mostly inhibitors; further: on the % scale 0 is the no-effect control and ±100 the full control effect; nearly all actives have a fitted effect of over 50% in size
Target sequence (O75164 whole entry, looked up, the tested form may be a part): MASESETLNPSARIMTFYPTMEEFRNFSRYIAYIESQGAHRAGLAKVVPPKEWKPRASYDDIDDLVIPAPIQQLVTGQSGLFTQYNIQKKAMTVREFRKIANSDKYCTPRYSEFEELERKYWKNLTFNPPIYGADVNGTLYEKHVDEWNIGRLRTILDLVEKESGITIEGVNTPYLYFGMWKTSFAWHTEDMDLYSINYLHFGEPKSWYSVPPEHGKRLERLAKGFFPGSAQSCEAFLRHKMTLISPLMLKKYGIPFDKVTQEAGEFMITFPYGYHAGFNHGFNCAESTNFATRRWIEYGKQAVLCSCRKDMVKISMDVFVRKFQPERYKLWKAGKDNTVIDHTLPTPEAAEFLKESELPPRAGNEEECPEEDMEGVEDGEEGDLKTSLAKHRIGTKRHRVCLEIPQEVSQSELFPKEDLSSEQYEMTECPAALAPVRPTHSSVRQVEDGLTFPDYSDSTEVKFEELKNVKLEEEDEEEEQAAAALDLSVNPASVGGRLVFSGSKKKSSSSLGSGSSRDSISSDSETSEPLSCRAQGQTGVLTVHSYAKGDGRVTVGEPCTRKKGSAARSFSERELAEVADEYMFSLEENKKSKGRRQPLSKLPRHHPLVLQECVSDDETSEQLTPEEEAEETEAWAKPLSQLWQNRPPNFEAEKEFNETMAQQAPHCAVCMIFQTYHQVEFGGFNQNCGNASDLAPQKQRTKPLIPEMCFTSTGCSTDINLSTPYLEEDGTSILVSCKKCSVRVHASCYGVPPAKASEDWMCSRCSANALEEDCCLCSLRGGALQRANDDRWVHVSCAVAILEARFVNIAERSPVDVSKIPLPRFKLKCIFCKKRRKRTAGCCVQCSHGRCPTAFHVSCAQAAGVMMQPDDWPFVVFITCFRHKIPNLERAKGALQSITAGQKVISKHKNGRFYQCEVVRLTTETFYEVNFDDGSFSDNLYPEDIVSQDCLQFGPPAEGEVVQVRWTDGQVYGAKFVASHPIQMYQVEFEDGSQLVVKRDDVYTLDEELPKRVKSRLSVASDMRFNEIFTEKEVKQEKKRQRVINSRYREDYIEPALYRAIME
HP1b chromo inh = HTS for Inhibitors of HP1-beta Chromodomain Interactions with Methylated Histone Tails | Potency, µM (series often up to 114 µM), inactives show top-dose activity change, negative = inhibition, actives largely listed as inhibitors | AlphaScreen HP1-beta / biotin-H3K9me3 peptide binding | AID 540317, 2011 | 390,000 tested, 0.56% active | Chromobox protein homolog 1 (Homo sapiens), P83916; further: nearly all actives have a fitted effect of over 70% in size
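HP1-beta protein (50 nM final) preincubated 30 min at room temperature with biotinylated H3(1-18)K9me3 peptide (50 nM) in PBS pH 7.4, 0.01% Tween-20, then compound added for 30 min. AlphaScreen streptavidin donor/nickel chelate acceptor beads (10 ug/mL final), 30 min dark, luminescence read.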
TDP1 block = qHTS Assay for Inhibitors of Tyrosyl-DNA Phosphodiesterase (TDP1); Tyrosyl-DNA phosphodiesterase 1 (Homo sapiens), Q9NUW8; recombinant TDP1, AlphaScreen DNA substrate cleavage; Potency, µM (highest dose often 130 µM), inactives show at the top dose activity change, negative = inhibition, actives largely listed as inhibitors; 350,000 tested, 0.28% active; AID 485290, 2010; further: on the % scale 0 is the no-effect control and ±100 the full control effect; nearly all actives have a fitted effect of over 40% in size
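Here, a 5' biotin and 3' phosphotyrosine-FITC DNA oligonucleotide reports Tdp1 activity: intact substrate bridges AlphaScreen beads, while cleavage leaves a 3' phosphate and drops signal. All incubations at room temperature.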
The depositor's hits bear a star; ? = inconclusive; · = no result shown; [ ] = remark or other dose. The call rests on the fitted dose curve; in most records, active means well fitted curve in the direction sought with a large enough effect; inconclusive means small, poorly fitted or top-dose-only effect, or another doubt; inactive means no such curve, though single readings can be large; an effect the other way counts as inactive or inconclusive. Potency means the concentration at half of the fitted maximal effect.

SMILES	G9a block	Sfp PPTase inh	BAZ2B inh	JMJD2A Tudor inh	HP1b chromo inh	TDP1 block
COc1ccc(C(=O)N(Cc2cccs2)Cc2cccs2)c(O)c1	·	·	·	-28%	·	-8%
Brc1ccc(C2=Nc3cccc4cccc(c34)N2)o1	16µM*	-18%	?	?	45µM*	3%
CCN(CC)c1ccc(C=Nc2cc(C)cc(C)c2)c(O)c1	8.9µM*	-2%	9%	-20%	-4%	8%
C#CCn1cnc2c(oc3ccccc32)c1=O	20%	6%	2%	-13%	1%[57 µM]	2%
CSc1nn(CC(=O)Nc2cc(C)ccc2C)c(N)c1S(=O)(=O)c1ccccc1	-2%[59 µM]	·	-10%	-30%	6%	0%
COCCCn1c(=S)[nH]c2c(sc3ccccc32)c1=O	?	79µM*	-11%	-35%	-7%	11%
O=c1[nH]c2cc3c(cc2cc1CN(Cc1nnnn1CC1CCCO1)C1CCCCC1)OCO3 (centres undefined)	?	-8%	-5%	-25%[11.4 µM]	40%	3%
O=S(=O)(c1cccc2c(I)cccc12)N1CCCNCC1	?	-23%	·	·	·	9%[56.1 µM]
CNC(=O)CN1C(=O)c2cccc3cccc1c23	12%[12.7 µM]	-3%	11%	3%	24%	7%
CCOc1cc(CNC(=O)c2ccc3nc(CCc4ccccc4)oc3c2)ccc1OC	-1%[59 µM]	·	-4%	-7%	30%[57 µM]	2%
COc1cccc(C2/C(=C(\O)c3ccc4c(c3)OCCO4)C(=O)C(=O)N2CCN(C)C)c1 (centres undefined)	?	7%	-31%	1%[11.4 µM]	54%	0%
COc1ccc(-c2nc(CS(=O)CC(=O)NC3CCC(C)CC3)c(C)o2)cc1OC (centres undefined)	18%	0%	-17%	?	1%	4%
Cc1csc(NC(=O)c2cccc([N+](=O)[O-])c2C(=O)O)n1	-12%[0.501 µM]	11%	-8%	-12%	31%	·
[O-][n+]1cccc2c(Br)cc(Br)c(O)c21	50µM*	-20%	·	-27%	8%	8%
CC1Sc2ccc(C(=O)Nc3ccc(S(=O)(=O)N(C)C)cc3)cc2NC1=O (centres undefined)	32µM*	·	-3%	-19%	21%	·
CC(C)Cn1c(-c2ccc(S(=O)(=O)N3CCCC3)cc2)csc1=Nc1ccccc1	8.9µM*	·	?	?	-16%	10%
O=C1C=CC(=O)N1c1cccc(-c2ccccc2)c1	1µM*	1.8µM*	12%	50µM*	32µM*	-1%
O=C(O)c1ccc([N+](=O)[O-])cc1-c1cc([N+](=O)[O-])ccc1C(=O)O	·	·	·	-15%	1%[57 µM]	·
CCOC(=O)CSc1c(-c2cccs2)[nH]c2ccccc12	13%	15%	0%	-15%	27%	0%
COc1ccccc1C(CNC(=O)C(CCSC)NC(=O)c1ccccc1Cl)N1CCCC1 (centres undefined)	·	·	·	-5%	51%	·
O=S(=O)(NCC1OCCc2ccccc21)c1ccc(S(=O)(=O)N2CCOCC2)cc1 (centres undefined)	-6%[59 µM]	5%	-9%	-14%	9%	0%
O=C(NCc1ccco1)C(=S)N1CCCC1	32µM*	35%	-13%	0%	18%	0%
O=C(O)CSc1c2c(nc3cc(C(=O)NCCN4CCOCC4)ccc13)CCC2	?	89µM*	?	-12%	4%	·
Cc1sc2nc(CSc3ccc([N+](=O)[O-])c(C(F)(F)F)c3)[nH]c(=O)c2c1C	?	56µM*	-36%	-21%	16%	0%
COc1ccc(CCN(C)C(=O)CSc2nnc(C3CC3)n2N)cc1OC	40µM*	·	-5%	-1%	28%	-1%
SMILES	G9a block	Sfp PPTase inh	BAZ2B inh	JMJD2A Tudor inh	HP1b chromo inh	TDP1 block
Cc1cc(C)cc(N=Cc2ccc([N+](=O)[O-])s2)c1	40µM*	12%	25µM*	20µM*	45µM*	0%
CCCCCN1C(C(=O)c2ccccc2)=C(NC(=O)c2ccc(OC)cc2)c2ccccc2S1(=O)=O	-41%[59 µM]	·	-22%	-27%	3%	5%
CN1C(=O)/C(=C2/C=CC=CN2C)OC1=S	32µM*	56µM*	-11%	-17%[57.1 µM]	?	3%
CCC(C)Cn1cnc2c(SCc3ccccn3)nc(N)nc21 (centres undefined)	·	·	·	-10%	19%	·
Cc1ccc(S(=O)(=O)c2cc3cc(C(=O)Nc4ccc(C)cc4C)ccc3oc2=O)cc1	-22%[59 µM]	·	-9%	-8%	14%	1%
CC(=O)O[C@H]1CC(=O)OC(C)(C)C2CC(=O)[C@]3(C)C(CC[C@@](C)([C@@H](O[C@@H]4O[C@H](CO)[C@@H](O)[C@H](O)[C@H]4O)c4ccoc4)[C@@]34O[C@@H]4C(=O)O)[C@]21C (some centres undefined)	-34%[12.7 µM]	·	9%	-20%	27%	·
Cn1cccc1Cc1nnc(SCC(=O)Nc2nccs2)n1CCc1ccccc1	50µM*	79µM*	?	?	18%	0%
O=C(c1cccc(F)c1)N1CCN(Cc2ccco2)CC1	32µM*	-7%	50µM*	7.9µM*	-14%	-10%
O=C(NC(=S)Nn1cnnc1)c1ccccc1Cl	14µM*	40µM*	?	-21%	-23%	-6%
CCCN1CNc2c(c(=O)[nH]c(=S)n2CCc2ccc(C)cc2)C1	·	·	·	-2%	42%	0%
Cc1ccccc1N1CCN(C2=NC(=O)/C(=C\c3cccs3)S2)CC1	50µM*	-20%	-32%	-32%	4%	-4%
c1ccc2c(c1)nc1n2CCN1CCN1CCCC1	1%	0%	4%	-9%	21%	·
O=C(N/N=C/c1ccc(-c2ccccc2[N+](=O)[O-])o1)[C@H]1C[C@@H]1c1ccccc1	8.9µM*	25µM*	?	?	-35%	3%
CCc1ccc(C(=O)NNC(=O)c2cccc(S(=O)(=O)N3CCN(C)CC3)c2)cc1	56µM*	·	12%	-19%	6%	5%
COC(=O)c1ccc(NC(=O)CSc2ccccc2)cc1	-2%[59 µM]	1%	12%	32µM*	?	4%
Cc1cc(C)n2cc(CSc3nnnn3-c3ccc(Cl)cc3)nc2n1	40µM*	?	2%	-20%	22%	8%
CC(=O)Nc1ccc(-c2csc(NCCc3ccccc3)n2)cc1	·	-21%	-9%	-28%	7%	·
O=S(=O)(Nc1ccncc1)c1ccc(Cl)c(Cl)c1	·	27%	2%	-8%	35%	·

Source: PubChem (National Center for Advancing Translational Sciences (NCATS))
